B1: Caulobacter ParB omega fusion; a variant is named by its letters at X, in order, B8GW30 (parent)
chain: MESVVVGEPGMSEGRRGLGRGLSALLGEVDAAPAQAPGEQLGGSREAPIEILQRNPDQPRRTFREEDLEDLSNSIREKGVLQPILVRPSPDTAGEYQIVAGERAWRAAQRAGLKTVPIMVRELDDLAVLEIGIIENVQRADLNVLEEALSYKVLMEKFERTQENIAQTIGKSXSHVANXMRLLXLPDEVQSYLVSGELTAXHARAIAAAADPVALAKQIIEGGLSVRETEALARKAPNLSAGKSKGGRPPRVKDTDTQALESDLSSVLGLDVSIDHRGSTGTLTITYATLEQLDDLCNRLTRGI

This is an account of results in a collection of fitness landscapes (doi:10.1016/j.celrep.2020.107928).

The full ranking holds about 81,000 sequences; the median of “one-hybrid fitness for binding parS DNA” is about -0.17, and the highest 2% start at about 0.51. For the sample, the highest values were picked, then their nearest neighbours and some sequences at random.

The variants in the assay derive from B1. In words: one-hybrid fitness for binding parS DNA (scaled: cognate 1, non-cognate 0); higher = stronger binding. Conditions: with parS DNA site. Put shortly:
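Caulobacter ParB libraries with four specificity codons randomised were screened by bacterial one-hybrid selection in the E. coli USO strain, using a HIS3 reporter whose site lies 19 bp from the promoter. Selection ran for 48 hours at 37°C on M9 lacking histidine, with 0.1 mM IPTG and 5 mM 3-AT. Plasmids were Illumina-sequenced before and after selection, three replicate libraries were pooled, and variants with under 10 reads were dropped. Fitness is the log change in each variant's read ratio to wild type, rescaled against the cognate and non-cognate sites.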
With RLHQ, the “one-hybrid fitness for binding parS DNA” value is not above 0.2. As for CRRT, the “one-hybrid fitness for binding parS DNA” value was not above 0.2. Under TFGN stands not above 0.2. The value for FDPG was not above 0.2.

In the case of QNIS, the “one-hybrid fitness for binding parS DNA” value is not above 0.2.

For the variant FWAR, the “one-hybrid fitness for binding parS DNA” value is not above 0.2. Under TTPY stands not above 0.2. Under NYDR stands not above 0.2; under DKHC, not above 0.2; under YHHS, not above 0.2. Under RHSF stands not above 0.2; under RHCT, 0.766; under RHST, 0.854. For RHCD, the “one-hybrid fitness for binding parS DNA” value is not above 0.2.

Turning to RHQT, the “one-hybrid fitness for binding parS DNA” value is 0.853. For the variant RHGF, the “one-hybrid fitness for binding parS DNA” value is not above 0.2.

Take RHQK: the “one-hybrid fitness for binding parS DNA” value is not above 0.2.

As for RHCN, the “one-hybrid fitness for binding parS DNA” value was determined as 0.381. As for RHSY, the “one-hybrid fitness for binding parS DNA” value was 0.41. Take RHQF: the “one-hybrid fitness for binding parS DNA” value was not above 0.2.

For the variant RHGM, the “one-hybrid fitness for binding parS DNA” value amounted to 0.232. The value for RHGT was 0.832; that for WKSA was not above 0.2. Under NGKG stands not above 0.2; under MLAT, not above 0.2. With AQPR, the “one-hybrid fitness for binding parS DNA” value is not above 0.2. As to VSSM, the “one-hybrid fitness for binding parS DNA” value is not above 0.2. In the case of GPRN, the “one-hybrid fitness for binding parS DNA” value is not above 0.2. Under MTAN stands not above 0.2; under FTMR, not above 0.2; under TSLA, not above 0.2.

As to VLVS, the “one-hybrid fitness for binding parS DNA” value is not above 0.2. With TYKP, the “one-hybrid fitness for binding parS DNA” value is not above 0.2.

Consider SNHT, for which the “one-hybrid fitness for binding parS DNA” value was not above 0.2. For RHYN, the “one-hybrid fitness for binding parS DNA” value stood at 0.448. Under RHRY stands 0.473. On to RHYT, for which the “one-hybrid fitness for binding parS DNA” value was determined as 0.806. As to RHWR, the “one-hybrid fitness for binding parS DNA” value was not above 0.2. Turning to RHWK, the “one-hybrid fitness for binding parS DNA” value was not above 0.2. As to RHYK, the “one-hybrid fitness for binding parS DNA” value is not above 0.2. As to RHWT, the “one-hybrid fitness for binding parS DNA” value worked out at 0.692. Under RHRM stands 0.277.

With RHRT, the “one-hybrid fitness for binding parS DNA” value worked out at 0.788.

Consider ITCG, for which the “one-hybrid fitness for binding parS DNA” value was not above 0.2. Under LTNS stands not above 0.2; under TGVT, not above 0.2.

With VSLW, the “one-hybrid fitness for binding parS DNA” value was not above 0.2. Take SSDD: the “one-hybrid fitness for binding parS DNA” value is not above 0.2. Under RLIF stands not above 0.2; under RLIC, 0.938; under RLIQ, not above 0.2.

For RLPC, the “one-hybrid fitness for binding parS DNA” value amounted to 0.681. Take RLPR: the “one-hybrid fitness for binding parS DNA” value was not above 0.2.

In the case of RLPF, the “one-hybrid fitness for binding parS DNA” value was not above 0.2. As for SDVC, the “one-hybrid fitness for binding parS DNA” value was not above 0.2. For the variant QSHD, the “one-hybrid fitness for binding parS DNA” value is not above 0.2.

As for RMNA, the “one-hybrid fitness for binding parS DNA” value amounted to 0.606.

Turning to RMDA, the “one-hybrid fitness for binding parS DNA” value was 0.572. The value for SISG was not above 0.2; that for RVQS was 0.989; that for RVQH was 0.223.

As to RVGS, the “one-hybrid fitness for binding parS DNA” value was found to be 0.954. With RVSP, the “one-hybrid fitness for binding parS DNA” value is not above 0.2. Under RVSN stands 0.426; under RVQD, not above 0.2; under RVGP, not above 0.2. As for RVGH, the “one-hybrid fitness for binding parS DNA” value was not above 0.2. Under RVSS stands 0.975; under RVHH, 0.235; under RVHN, 0.425. Take RVHS: the “one-hybrid fitness for binding parS DNA” value came out at 0.972.

Regarding IMHT, the “one-hybrid fitness for binding parS DNA” value was not above 0.2. Consider WTRR, for which the “one-hybrid fitness for binding parS DNA” value was not above 0.2. With ISNF, the “one-hybrid fitness for binding parS DNA” value was not above 0.2. On to FYDL, for which the “one-hybrid fitness for binding parS DNA” value is not above 0.2. As for IAGR, the “one-hybrid fitness for binding parS DNA” value is not above 0.2.

Take TAIN: the “one-hybrid fitness for binding parS DNA” value was not above 0.2. Under RVWN stands 0.478; under RVYS, 1.04. For the variant RVRN, the “one-hybrid fitness for binding parS DNA” value came to 0.409.

Consider RVYH, for which the “one-hybrid fitness for binding parS DNA” value turned out to be 0.263. RVCH: the “one-hybrid fitness for binding parS DNA” value was not above 0.2. Under RVYD stands 0.216. The value for RVRD was not above 0.2; that for RVWD was 0.212. For RVWS, the “one-hybrid fitness for binding parS DNA” value is 1.05. RVCS: the “one-hybrid fitness for binding parS DNA” value came out at 1.03. The value for RVRS was 0.895; that for RVCD was not above 0.2. Under MMSR stands not above 0.2; under MHFY, not above 0.2; under QASI, not above 0.2. Under TREC stands not above 0.2. Take PYKT: the “one-hybrid fitness for binding parS DNA” value was not above 0.2. The value for HPDN was not above 0.2. On to KRKQ, for which the “one-hybrid fitness for binding parS DNA” value is not above 0.2. Under KLMV stands not above 0.2. On to RVLS, for which the “one-hybrid fitness for binding parS DNA” value was found to be 1.03.

For RVLH, the “one-hybrid fitness for binding parS DNA” value was determined as 0.229. The value for RVLP was not above 0.2; that for TMII was not above 0.2. Take RPVG: the “one-hybrid fitness for binding parS DNA” value was not above 0.2. As for RSVM, the “one-hybrid fitness for binding parS DNA” value was determined as 0.265. Under RSVG stands 0.89; under RDVG, not above 0.2; under RSVK, not above 0.2. RCVG: the “one-hybrid fitness for binding parS DNA” value worked out at 0.991.

In the case of MFMG, the “one-hybrid fitness for binding parS DNA” value is not above 0.2. The value for RFCF was not above 0.2; that for TLGM was not above 0.2; that for RKGF was not above 0.2. Consider RKGC, for which the “one-hybrid fitness for binding parS DNA” value worked out at 0.827. Under RMGL stands not above 0.2. Under RCGC stands 0.97.

As to RKGR, the “one-hybrid fitness for binding parS DNA” value is not above 0.2. For RMGC, the “one-hybrid fitness for binding parS DNA” value came out at 0.952. With RSGP, the “one-hybrid fitness for binding parS DNA” value is not above 0.2. Take RSGC: the “one-hybrid fitness for binding parS DNA” value was 0.956. Under RMGM stands 0.315. As to RDGC, the “one-hybrid fitness for binding parS DNA” value was not above 0.2. As to RPGC, the “one-hybrid fitness for binding parS DNA” value is not above 0.2. For the variant RSGH, the “one-hybrid fitness for binding parS DNA” value amounted to 0.208. For QVMA, the “one-hybrid fitness for binding parS DNA” value is not above 0.2. As to QTTD, the “one-hybrid fitness for binding parS DNA” value was not above 0.2.

Consider LGCG, for which the “one-hybrid fitness for binding parS DNA” value is not above 0.2. The value for PLWY was not above 0.2; that for QQVF was not above 0.2. Under HPKR stands not above 0.2; under DNQS, not above 0.2. On to YLEP, for which the “one-hybrid fitness for binding parS DNA” value was not above 0.2. The value for MTEN was not above 0.2.

Regarding RHGK, the “one-hybrid fitness for binding parS DNA” value is not above 0.2. The value for RAGY was 0.473; that for RAGF was 0.247; that for RHGC was 0.896.

As for RRGC, the “one-hybrid fitness for binding parS DNA” value was determined as 0.593. Under RRGQ stands not above 0.2; under RLGM, 0.352; under RRGR, not above 0.2. Under RLGC stands 0.97; under RLGK, not above 0.2. Under RHGY stands 0.429. On to RAGC, for which the “one-hybrid fitness for binding parS DNA” value was 0.968.

Take DSNT: the “one-hybrid fitness for binding parS DNA” value was not above 0.2. Under KDLS stands not above 0.2; under GQVC, not above 0.2. Under YDLG stands not above 0.2; under KTAM, not above 0.2. Turning to RIGM, the “one-hybrid fitness for binding parS DNA” value was determined as 0.268. For RFGC, the “one-hybrid fitness for binding parS DNA” value stood at 0.882. As for RIGC, the “one-hybrid fitness for binding parS DNA” value was 0.955.

For RIGF, the “one-hybrid fitness for binding parS DNA” value was 0.234.

In the case of NFGC, the “one-hybrid fitness for binding parS DNA” value is not above 0.2. Under RFGR stands not above 0.2.
